Data taken from PubChem BioAssay (NCATS).
Results filed as inconclusive are left out. Active and inactive are the calls of the source. Calls follow the shape of the dose curve; as a rule, active = well fitted inhibition curve with a large enough effect; inconclusive = small, poorly fitted or top-dose-only effect; inactive = flat fitted curve, though single readings scatter.

Legend:
Assay in all cases: Cytotoxic Profiling of Annotated Libraries Using Quantitative High-Throughput Screening (AID 1296008); also: nearly all actives have a fitted effect of over 60% in size
Details in all cases: Five cell lines viability, CellTiter-Glo ATP luminescence, 48-72 h; max response: active compounds read low
CRL-7250 = system: CRL-7250
How it was run: (§1)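 Cells exposed to compounds for 48 or 72 hr at 37 degrees Celsius. Viability read as ATP-coupled luminescence with CellTiter-Glo after 10 min at room temperature.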

HEK293 = system: HEK293
How it was run: as §1

HaCat = system: HaCat
How it was run: as §1

KB-3-1 = system: KB-3-1
How it was run: as §1

NIH3T3 = system: NIH3T3
How it was run: as §1

Measured: max response
% is scaled to controls: 0 for no effect and ±100 for the full control effect.

CC(=O)N[C@@H](CCCCN)C(=O)N(C)[C@@H](CC(C)C)C(=O)N[C@H](C(=O)N(C)[C@@H](Cc1ccccc1)C(=O)N[C@H](Cc1ccccc1)C(N)=O)C(C)C
inactive: CRL-7250 | HEK293 -3.34% | HaCat -11.8% | KB-3-1 | NIH3T3 -4.99%

O=C(O)/C=C/c1cc2c(cc1O[C@@H]1O[C@H](CO)[C@@H](O)[C@H](O)[C@H]1O)OCO2
inactive: CRL-7250 4.22% | HEK293 2.33% | HaCat 0.0176% | KB-3-1 8.77% | NIH3T3 4.44%

C[C@@H]1O[C@@H](O[C@@H]2CO[C@@H](O[C@H]3CC[C@@]4(C)C(CC[C@]5(C)C4CC=C4[C@@H]6CC(C)(C)CC[C@]6(C(=O)O[C@@H]6O[C@H](CO)[C@@H](O)[C@H](O)[C@H]6O)CC[C@]45C)[C@]3(C)CO)[C@H](O)[C@H]2O[C@@H]2O[C@H](CO)[C@@H](O)[C@H](O)[C@H]2O)[C@H](O)[C@H](O)[C@H]1O (stereo not given in full)
inactive: CRL-7250 -2.09% | HEK293 1.34% | HaCat -0.513% | KB-3-1 | NIH3T3 2.94%

COc1ccc([C@@]2(O)c3c(ccc4c3OC(C)(CCC=C(C)C)C=C4)NC(=O)[C@@H]2OC)cc1 (stereo not given in full)
inactive: CRL-7250 4.89% | HEK293 -3.72% | HaCat 1.02% | KB-3-1 4.57% | NIH3T3 -14.3%

COC1CC(OC2CCC3(C)C(=CCC4C3C(OC(C)=O)C(OC(=O)/C=C/c3ccccc3)C3(C)C(C(C)O)CCC43O)C2)OC(C)C1OC1CC(OC)C(OC2OC(C)C(OC3OC(CO)C(O)C(O)C3O)C(OC)C2O)C(C)O1 (stereo not given)
inactive: CRL-7250 2.68% | HEK293 -2.45% | HaCat 0.93% | KB-3-1 -1.59% | NIH3T3 0.895%
